Bioassay records as filed in PubChem.
Pf apPOL inh – Pf-apPOL DNA polymerase inhibition. 210,000 compounds, 0.25% hits. AID 1794808. inhibition, % at 10 µM. Recombinant Pf-apPOL, molecular beacon fluorescence, 1.5 h
mHTT CaM bind – disrupts binding of mutant huntingtin to calmodulin; AlphaScreen His-mHTT/GST-CaM binding, luminescence; AID 1671202; 190,000 compounds, 3.6% hits; inhibition, % at 15 µM;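 further: 0% = both proteins with DMSO and 100% = one protein alone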
* hit, by the source's call; nt = no result shown. Only a selection was taken, and hits are over-represented in it overall. No stated cut-off is given here; in the data, active means inhibition above about 50%; inactive means the rest.

SMILES | Pf apPOL inh | mHTT CaM bind
Cn1nc(-c2nc(-c3ccccc3)no2)c2c1CCN(S(=O)(=O)c1cccs1)C2 | -3 | 9
Cc1ccnc(Nc2nc(-c3ccc(Cl)cc3)cs2)c1 | -3 | 2
COc1ccccc1C1CCN(C(=O)CSCc2cccc3ccccc23)CC1 | -6 | nt
Cc1nc(C)n(CC(O)COc2ccc(-c3ccccc3)cc2)n1 (stereo not drawn) | -10 | -8
CCC(=O)NC(c1ccc(OC)c(OC)c1)c1cc(Cl)c2cccnc2c1O (stereo not drawn) | -6 | 100*
Cc1ccc(-c2nc(C3CCN(S(=O)(=O)c4ccc(C)c(Cl)c4)CC3)no2)cc1 | -7 | -8
COc1ccc(C2N(c3ccc(Cl)cc3)C(=O)C3CCCN32)cc1 (stereo not drawn) | -3 | -6
COc1ccccc1NS(=O)(=O)c1cc(C(=O)O)c(Cl)cc1Cl | -5 | 2
Cc1cccc(NC(=O)N2CC3CCCN3c3ccccc32)c1C (stereo not drawn) | -3 | 30
O=C(Nc1nnc(-c2cccnc2)s1)c1ccc(Cl)c(Cl)c1 | -10 | 10
Cc1nc(Nc2ccc3c(c2)OCCO3)nc(Nc2ccc3c(c2)OCCO3)c1[N+](=O)[O-] | nt | 24
CC(C)(C)c1ccc(S(=O)(=O)N=C2C=CC(=O)c3ccccc32)cc1 | 8 | 94*
COc1ccc(Oc2nc3c(c(=O)n(Cc4ccccc4)c(=O)n3C)n2C)cc1 | 65* | 18
CCCCNC(=O)CC1N=C2c3ccccc3N=C(SCc3ccc([N+](=O)[O-])cc3)N2C1=O (stereo not drawn) | -2 | 53*
O=C(Cc1csc(Nc2ncccn2)n1)NCc1cccs1 | -2 | -7
CNC(=O)CN1C(=O)CCSc2ccccc21 | 1 | -1
CC(C)n1c(C(O)c2ccc(OCc3ccccc3)cc2)nc2ccccc21 (stereo not drawn) | 10 | 81*
N#CCSC1=Nc2ccccc2C2=NC(CC(=O)NCc3ccc4c(c3)OCO4)C(=O)N12 (stereo not drawn) | -2 | 13
COc1ccc(Nc2nc(N)nc(CN3CCCCC3)n2)cc1 | -4 | 0
O=C(c1cccc(Cl)c1)N1CCC(=O)N([C@H](COCc2ccccc2)Cc2ccccc2)CC1 | -4 | 66*
COc1ccc(C2=NN(C(=O)CN3CCCCC3)C(c3ccccc3F)C2)cc1 (stereo not drawn) | -8 | 69*
CN(CC(=O)Nc1ccccc1F)S(=O)(=O)c1ccc2[nH]c3c(c2c1)CCCC3 | -3 | 37
CCOc1ccccc1NC(=O)c1c(NCc2sccc2C)sc2c1CCC2 | -17 | 41
CC1(C)Oc2ccc(Cl)cc2C2CC(c3ccc(F)cc3)=NN21 (stereo not drawn) | -18 | 50
O=C1NC(/C=C/c2ccccc2)Nc2sc3c(c21)CCCC3 (stereo not drawn) | -5 | 66*
SMILES | Pf apPOL inh | mHTT CaM bind
COc1ccccc1C1CC(c2ccc(Br)cc2)=NN1C(=O)CCC(=O)O (stereo not drawn) | -1 | 10
COCC(=O)NC1CCc2[nH]c3c(C)cccc3c2C1 (stereo not drawn) | -2 | 10
COc1ccc(OC)c(S(=O)(=O)n2nnc3cc(Cl)ccc32)c1 | -10 | 100*
CC(C)NC(=O)N1CCN(c2nc3ccccc3[nH]2)CC1 | -1 | -11
COc1ccc(Oc2ccc(NS(=O)(=O)c3cccc4cccnc34)cn2)cc1 | -7 | nt
Cc1ccc(NC(=O)c2cccnc2-c2ccsc2)c(C)c1 | 1 | 1
O=[N+]([O-])c1ccc(C=Nc2ccc(S(=O)(=O)Nc3nccs3)cc2)cc1 | 1 | 62*
N#Cc1ccccc1NC(=O)c1sc2nc3c(cc2c1N)CCC3 | 2 | -1
O=[N+]([O-])c1ccccc1S(=O)(=O)Nc1ccc(Nc2ccccc2)cc1 | -6 | 90*
C[C@@H]1CC=C[C@H]2[C@H]1C(=O)N(Cc1ccccc1)[C@H]2c1ccc(C(F)(F)F)cc1 | -2 | 91*
COc1ccccc1CNC(=O)c1nc(-c2ccc(C)cc2)n2c1CCCCC2 | -1 | 61*
COc1ccccc1/C=C1/C(=O)N(c2cccc(Cl)c2)N=C1C | 2 | 22
Cc1ccc(Cl)cc1N1CCN(CCCNC(=O)C2(n3cccc3)CCCCC2)CC1 | -12 | 86*
Cc1nn(-c2ccc(C(=O)NCc3cc(F)cc(F)c3)cn2)c(C)c1C | -6 | -13
CC(=O)N(CN1C(=O)c2ccc([N+](=O)[O-])cc2C1=O)c1ccc(F)cc1 | 3 | 23
CS(=O)(=O)N(CC(=O)NCc1ccncc1)c1ccc(I)cc1 | -3 | -3
O=C(CCc1c[nH]c2ccccc12)N1CCc2c(nc3cc(-c4ccccc4)[nH]n3c2=O)C1 | 10 | 8
O=C(Cc1cccs1)Nc1cccn2nc(C3CC3)nc12 | 61* | 35
Cn1c(C(=O)N2CCN(c3ccccc3)CC2)cc2c1CCN(Cc1cccc(F)c1)C2 | -7 | 66*
CC1=NN2C(C1)c1ccccc1OC21C(=O)Nc2ccccc21 (stereo not drawn) | -13 | 80*
CC(=O)COc1ccc2c(c1)OC(=CC=Cc1ccccc1)C2=O | 7 | 88*
